From PubChem BioAssay (NCATS)
Inconclusive results are not listed. Values without a mark were called inactive. Calls of active or inactive are those of the source. Calls follow the shape of the dose curve; as a rule, active = well fitted cell-killing curve with a large enough effect; inconclusive = small, poorly fitted or top-dose-only effect; inactive = no such curve, though single readings can be large or run the other way.

Assay: qHTS of pediatric cancer cell lines to identify multiple opportunities for drug repurposing: Confirmatory screen for DAOY cells (AID 1347114); also: nearly all actives have a fitted effect of over 65% in size
Conditions: DAOY medulloblastoma cells viability, cytotoxicity qHTS; series mostly up to 45.9 µM; activity change, negative = cytotoxic: at the top concentration
Description: Drug repurposing or repositioning has been offered as a strategy for drug development in oncology programs. This approach has special potential for childhood cancers and other rare or orphan diseases, where the expected return on new drug development has been a disincentive to pharmaceuticals.
In this project we exploit the poly-pharmacology of drugs to discover new indications via phenotypic screening of a panel of 19 well-characterized cell lines derived from solid tumors seen in children and adolescents. The goal is to identify approved drugs with previously unrecognized anticancer properties that has the potential to reveal new mechanisms and biological processes involved in carcinogenesis or drug resistance. We employed a titration-based paradigm (quantitative high-throughput screening or qHTS), where all compounds were tested at multiple concentrations for their effect on cell viability. Concentration-response curves (CRCs) were derived directly from the primary screen, and both potency and efficacy values were used to identify compounds with robust bioactivity profiles. We screened the NIH Chemical Genomics Center (NCGC) Pharmaceutical Collection (NPC) and Mechanism Interrogation Plate (MIPE) small molecule collections of approved and investigational compounds against these cell lines; and measured metabolically active cells after 48 hours of compound treatment as a proxy for cell viability.
Assay Submitter: Nathalia J. Martinez, National Center for Advancing Translational Sciences, National Institutes of Health, Rockville, MD, USA; email: natalia.martinez@nih.gov
[1] Shen, M et al. Quantitative high-throughput phenotypic screening of pediatric cancer cell lines identifies multiple opportunities for drug repurposing. Oncotarget 2017 Dec 19;9(4):4758-4772. PMID 29435139.
The cells were obtained from University of North Carolina (UNC), Pediatric Preclinical Testing Program (PPT), and Coriell Institute (CI).
qHTS cell viability assay:
Cells were assayed in growth media at a density of 500-1,000 cells/well. Five microliters of cells were dispensed into 1,536-well, white, solid-bottom, TC-treated plates (Greiner Bio One) using a multidrop dispenser and incubated at 37 degrees C, 5% CO2, under a humidified atmosphere for 5 hours. Twenty-three nanoliters of compounds and controls (neutral control DMSO or positive control bortezomib at final concentration of 2.3 µM) were subsequently transferred by Kalypsys pintool. For primary screens, the MIPE collection was tested at 11-point dilutions (final concentrations range from 0.78 nM to 46 µM) and the NPC collection at 8-point dilutions (final concentrations range from 0.59 nM to 46 µM). Compounds tested in follow-up screens were assayed at 11-point dilutions. Cells were incubated for 48 hours, followed by addition of 3 uL of CellTiter-Glo (Promega). After a 15 min incubation at room temperature, samples were analyzed for luminescence intensity using a ViewLux High-throughput CCD imager equipped with clear filters.
% is scaled to controls: 0 for no effect and ±100 for the full control effect; potency is read from the fitted curve at half-maximal effect.

| Compound | activity change, negative = cytotoxic | Potency |
| --- | --- | --- |
| Nc1ncnc2c1ncn2[C@@H]1O[C@H](CO)[C@@H](O)[C@@H]1O | 16.7% |  |
| O=C1Nc2ccc(I)cc2C1=Cc1cc(Br)c(O)c(Br)c1 | -23.8% |  |
| COc1cc(CNC(=O)CCCCC=CC(C)C)ccc1O | -22.9% |  |
| CC[C@]1(O)C[C@H]2CN(CCC3=c4ccccc4=N[C]3[C@@](C(=O)OC)(c3cc4c(cc3OC)N(C)[C@H]3[C@@](O)(C(N)=O)[C@H](O)[C@]5(CC)C=CCN6CC[C@]43[C@@H]65)C2)C1 |  | 0.261 µM (active) |
| CC(=O)N1CCN(c2ccc(OCc3nn(C)c(C)c3-c3cccc4c(CCCOc5cc(C)c(Cl)c(C)c5)c(C(=O)O)n(Cc5cccnc5)c34)cc2)CC1 | -13.2% |  |
| COC(=O)[C@H](c1ccccc1Cl)N1CCc2sccc2C1 | -2.02% |  |
| CC1(C)CC(=O)c2c(C(F)(F)F)nn(-c3ccc(C(N)=O)c(NC4CCC(O)CC4)c3)c2C1 (stereo not given) | -25% |  |
| O=c1[nH]nc(OCCCc2ccc(Cl)cc2)c(NCc2cccnc2)c1Br |  | 5.22 µM (active) |
| CCC[C@H](Nc1nc(-c2ccc(NC(=O)NCC)c(OC)c2)ncc1C)c1cccnc1 |  | 0.0827 µM (active) |
| Cc1ccc(C(=O)N(CCCN)[C@@H](c2nc3cc(Cl)ccc3c(=O)n2Cc2ccccc2)C(C)C)cc1 |  | 0.012 µM (active) |
| Cc1csc(-c2nnc(Nc3ccc(Oc4ncccc4-c4ccnc(N)n4)cc3)c3ccccc23)c1 |  | 23.3 µM (active) |
| CN(C)CC[C@H](CSc1ccccc1)Nc1ccc(S(=O)(=O)NC(=O)c2ccc(N3CCN(Cc4ccccc4-c4ccc(Cl)cc4)CC3)cc2)cc1[N+](=O)[O-] |  | 16.5 µM (active) |
| CC1=C[C@@H]2[C@@H]([C@@H](O)C[C@@]3(C)[C@H]2C[C@@H](C)[C@]3(O)C(=O)CO)[C@@]2(C)Cc3cnn(-c4ccccc4)c3C=C12 | -7.21% |  |
| CN1CCN(c2ncc(-c3cc(Cl)cc(Cl)c3Cl)c(N)n2)CC1 | -87.1% |  |
| CC[C@H](NC(=O)[C@H](C)NC)C(=O)N1C[C@@H](O)C[C@H]1Cc1c(-c2[nH]c3cc(F)ccc3c2C[C@H]2C[C@H](O)CN2C(=O)[C@H](CC)NC(=O)[C@H](C)NC)[nH]c2cc(F)ccc12 |  | 5.22 µM (active) |
| C=CC(=O)Nc1cccc(Sc2nc(Nc3ccc(N4CCN(C)CC4)cc3)ncc2Cl)c1 |  | 23.3 µM (active) |
| CC1=C(CC(=O)O)c2cc(F)ccc2C1=Cc1ccc(S(C)=O)cc1 (stereo not given) | -3.86% |  |
| Nc1ccc(-c2ccc3ncc4ccc(=O)n(-c5cccc(C(F)(F)F)c5)c4c3c2)cn1 |  | 3.69 µM (active) |
| CC1(COc2ccc3c(c2)ncn3-c2ccc3cccc(N4CCC(N)CC4)c3n2)COC1 |  | 20.8 µM (active) |
| COc1ccc2c(c1)c(C1=C(c3c[nH]c4ccccc34)C(=O)NC1=O)cn2CCCN(C)C |  | 23.3 µM (active) |

| Compound | activity change, negative = cytotoxic | Potency |
| --- | --- | --- |
| CC(C)C[C@@H](C(=O)N[C@H](C(=O)OC1CCCC1)c1ccccc1)[C@H](O)C(=O)NO |  | 18.5 µM (active) |
| CCC[C@H](N[C@@H](C)C(=O)N1[C@@H]2CCCC[C@H]2C[C@H]1C(=O)O)C(=O)OCC | -7.3% |  |
| Cc1ccc(C(=O)N(CCCN)[C@@H](c2oc3cc(Cl)ccc3c(=O)c2Cc2ccccc2)C(C)C)cc1 |  | 0.0052 µM (active) |
| CN(C)CCN(C)C(=O)c1ccc(NC(=O)Nc2ccc(-c3nc(N4CCOCC4)c4ccn(CC(F)(F)F)c4n3)cc2)cc1 |  | 20.8 µM (active) |
| CO[C@H]1/C=C\O[C@@]2(C)Oc3c(C)c(O)c4c(O)c(c5c(nc6cc(C)ccn65)c4c3C2=O)NC(=O)C(C)=CC=C[C@H](C)[C@H](O)[C@@H](C)[C@@H](O)[C@@H](C)[C@H](OC(C)=O)[C@H]1C | -3.87% |  |
| CCC(=O)N1CCN(c2ccc(-n3c(=O)ccc4cnc5ccc(-c6cnc7ccccc7c6)cc5c43)cc2C(F)(F)F)CC1 | -12.1% |  |
| CC1C(=O)OC2C(O)C34C5CC(C(C)(C)C)C36C(OC(=O)C6O)OC4(C(=O)O5)C12O (stereo not given) | 3.34% |  |
| CN(C(Cc1ccc(OS(=O)(=O)c2cccc3cnccc23)cc1)C(=O)N1CCN(c2ccccc2)CC1)S(=O)(=O)c1cccc2cnccc12 (stereo not given) | -4.76% |  |
| OCCn1cc(-c2ccc3c(c2)CCC3=NO)c(-c2ccncc2)n1 | -4.59% [at 97.2 µM] |  |
| NC(N)=Nc1nc(CSCCC(N)=NS(N)(=O)=O)cs1 | 19.6% |  |
| CN[C@@H]1CN(c2ccc3c(=O)c(C(=O)O)cn(-c4nccs4)c3n2)C[C@@H]1OC |  | 11.5 µM (active) |
| CCOC(=O)[C@H](CCc1ccccc1)N[C@@H](C)C(=O)N1CCCC1C(=O)O (stereo not given in full) | -20.4% |  |
| Nc1[nH]nc2nnc(-c3c(-c4ccccc4)nn4ccccc34)cc12 | 14.6% |  |
| Cc1ccc2c(c1)C(=O)[C@]1(O)CCN(c3ccccc3)C1=N2 | -5.49% |  |
| COc1ccc(-c2ccc3ncc4c(c3c2)n(-c2ccc(N3CCNCC3)c(C(F)(F)F)c2)c(=O)n4C)cn1 |  | 2.33 µM (active) |
| COC1CCC(C(=O)c2ccc3nc4c(cc3c2)CCCO4)CC1 (stereo not given) |  | 23.3 µM (active) |
| Cc1cnc(-c2cc(N3CCN(C(=O)CCS(C)(=O)=O)CC3)ncc2Cl)c(C)c1 | -20.6% |  |
| CC(C)(C)c1[nH]cnc1C=c1[nH]c(=O)c(=Cc2ccccc2)[nH]c1=O |  | 0.018 µM (active) |
| CSc1cccc(Nc2ncc3cc(-c4c(Cl)cccc4Cl)c(=O)n(C)c3n2)c1 |  | 1.17 µM (active) |
| Nc1ccn([C@@H]2O[C@H](CO)[C@@H](O)[C@H]2O)c(=O)n1 | -18% |  |
